{"source": "PubChem BioAssay (NCATS)", "note": "Results filed as inconclusive are left out. Active and inactive are the calls of the source. Calls follow the shape of the dose curve; as a rule, active = well fitted inhibition curve with a large enough effect; inconclusive = small, poorly fitted or top-dose-only effect; inactive = flat fitted curve, though single readings scatter. % is scaled to controls: 0 for no effect and ±100 for the full control effect; potency is read from the fitted curve at half-maximal effect."}
{"system": "astro", "test": "Drug repurposing screens with cells derived from glioblastoma tumor samples (AID 1345199); also: nearly all actives have a fitted effect of over 40% in size", "settings": "viability, ATP luminescence, 48 h; series mostly up to 45.9 µM; activity, negative = cell killing: at the top concentration", "protocol": "CD133+ cells were isolated from GBM patient biopsies and cultured as neurospheres. Neurospheres from four patients were used to screen the NCATS pharmaceutical collection (NPC) library of approved drugs and bioactive compounds. […] The neurospheres were incubated with drugs for 48 hours in 1536-well format, then assayed with an ATP content cell viability assay. […] These hits were cherry picked to confirm activity in the four original GBM lines screened plus three other slower growing GMB lines (unable to yield enough cells for a full primary screen). Variable activities of the confirmed primary hits in the different GBM patient lines were observed. The patient line 206 responded to the greatest number of compounds and line 923 responded to the least amount of active compounds."}
{"compound": "NC(=O)CN1CCCC1=O", "activity, negative = cell killing": "-17.8% [at 21.2 µM] (inactive)"}
{"compound": "O=C(O)Cc1ccccc1", "activity, negative = cell killing": "-19.3% (inactive)"}
{"compound": "CCN(CC)Cc1nccn1-c1ccc([N+](=O)[O-])cc1C(=O)c1ccccc1Cl", "activity, negative = cell killing": "-0.691% (inactive)"}
{"compound": "Clc1ccc(C(OCCN2CCCCC2)c2ccccc2)cc1", "note": "(stereo not given)", "activity, negative = cell killing": "-25.6% [at 21.2 µM] (inactive)"}
{"compound": "CCN(Cc1ccc(Cl)nc1)/C(=C/[N+](=O)[O-])NC", "activity, negative = cell killing": "-18% (inactive)"}
{"compound": "CCC(=O)O[C@H]1CC[C@H]2[C@@H]3CCC4=CC(=O)CC[C@]4(C)[C@H]3CC[C@]12C", "activity, negative = cell killing": "-21% [at 21.2 µM] (inactive)"}
{"compound": "C[C@H]1CNCCc2ccc(Cl)cc21", "activity, negative = cell killing": "-12.5% (inactive)"}
{"compound": "O=C(O)CCCCCCNC1c2ccccc2CCc2ccccc21", "activity, negative = cell killing": "-17.3% (inactive)"}
{"compound": "CCC1(CC)C(=O)NC(=O)NC1=O", "activity, negative = cell killing": "-16.7% (inactive)"}
{"compound": "CCOC(=O)NC(C)(C)Cc1ccc(Cl)cc1", "activity, negative = cell killing": "-13% (inactive)"}
{"compound": "CC(C)[N+](C)(CCC(C(N)=O)(c1ccccc1)c1ccccc1)C(C)C", "activity, negative = cell killing": "-15.3% [at 21.2 µM] (inactive)"}
{"compound": "C[C@@H]1O[C@@H](O[C@@H]2C=C3CC[C@@H]4[C@H](CC[C@]5(C)[C@@H](c6ccc(=O)oc6)CC[C@]45O)[C@@]3(C)CC2)[C@H](O)[C@H](O)[C@H]1O", "Potency": "0.0282 µM (active)"}
{"compound": "C[C@@H]1CN(C2CCC(C#N)(c3ccc(F)cc3)CC2)CC[C@]1(C(=O)O)c1ccccc1", "note": "(stereo not given in full)", "activity, negative = cell killing": "-11.6% [at 21.2 µM] (inactive)"}
{"compound": "Oc1ccc([C@H]2CNCc3c2ccc(O)c3O)cc1O", "activity, negative = cell killing": "-8.58% (inactive)"}
{"compound": "CC1N=C(N)OC1c1ccccc1", "note": "(stereo not given)", "activity, negative = cell killing": "-8.77% [at 91.6 µM] (inactive)"}
{"compound": "CN1C(=O)CN=C(c2ccccc2)c2cc([N+](=O)[O-])ccc21", "activity, negative = cell killing": "-26.8% (inactive)"}
{"compound": "O=C(N[C@H]1N=C(c2ccccc2F)c2cccc3c2N(CC3)C1=O)c1cc2ccccc2[nH]1", "activity, negative = cell killing": "-21.6% (inactive)"}
{"compound": "O=C(CCl)c1ccc(Cl)cc1Cl", "Potency": "12.6 µM (active)"}
{"compound": "CC(C)=C[C@@H]1[C@@H](C(=O)OCc2coc(Cc3ccccc3)c2)C1(C)C", "activity, negative = cell killing": "-28.9% (inactive)"}
{"compound": "C[C@H](N)[C@H](O)c1ccc(O)c(O)c1", "activity, negative = cell killing": "-23.3% (inactive)"}
{"compound": "CNC(C)Cc1ccc2c(c1)OCO2", "note": "(stereo not given)", "activity, negative = cell killing": "-15.8% [at 108 µM] (inactive)"}
{"compound": "CCCCCCCCCCCC[N+](C)(C)CCOc1ccccc1", "Potency": "20 µM (active)"}
{"compound": "C[C@H](CN1CCOCC1)C(C(=O)N1CCCC1)(c1ccccc1)c1ccccc1", "activity, negative = cell killing": "-20% [at 108 µM] (inactive)"}
{"compound": "O=C(O)c1nn(Cc2ccc(Cl)cc2Cl)c2ccccc12", "activity, negative = cell killing": "-29.2% (inactive)"}
{"compound": "CCC1(c2cccc(O)c2)CCCCN(C)C1", "note": "(stereo not given)", "activity, negative = cell killing": "-12.9% [at 21.2 µM] (inactive)"}
{"compound": "O=C(NC(=O)c1c(F)cccc1F)Nc1cc(Cl)c(OC(F)(F)C(F)C(F)(F)F)cc1Cl", "note": "(stereo not given)", "activity, negative = cell killing": "-16% (inactive)"}
{"compound": "C[C@]12CC[C@H]3[C@@H](CC=C4C[C@@H](O)CC[C@@]43C)[C@@H]1CC[C@@H]2O", "activity, negative = cell killing": "-27.7% (inactive)"}
{"compound": "CCOC(=O)NC(O)C(Cl)(Cl)Cl", "note": "(stereo not given)", "activity, negative = cell killing": "-5.01% (inactive)"}
{"compound": "CC(C)(C)OC(=O)c1ncn2c1[C@@H]1CCCN1C(=O)c1c(Br)cccc1-2", "activity, negative = cell killing": "-5.99% (inactive)"}
{"compound": "COc1cc(CC(C)N)cc2c1OCO2", "note": "(stereo not given)", "activity, negative = cell killing": "-17.9% [at 108 µM] (inactive)"}
{"compound": "O=c1n(Cl)c(=O)n(Cl)c(=O)n1Cl", "activity, negative = cell killing": "-9.56% (inactive)"}
{"compound": "Cc1c(Cl)c(=O)oc2cc(OP(=O)(OCCCl)OCCCl)ccc12", "activity, negative = cell killing": "-18% (inactive)"}
{"compound": "CC(Cc1ccc2c(c1)OCO2)NO", "note": "(stereo not given)", "activity, negative = cell killing": "-9.36% [at 108 µM] (inactive)"}
{"compound": "O=C(CCCN1CCC(n2c(=O)[nH]c3ccccc32)CC1)c1ccc(F)cc1", "activity, negative = cell killing": "-18.4% [at 21.2 µM] (inactive)"}
{"compound": "CCCC[N+]1(C)[C@@H]2CC(OC(=O)[C@H](CO)c3ccccc3)C[C@H]1[C@@H]1O[C@@H]12", "note": "(stereo not given in full)", "activity, negative = cell killing": "-14.3% (inactive)"}
{"compound": "Oc1c(Br)cc(Br)cc1Br", "activity, negative = cell killing": "-14.4% (inactive)"}
{"compound": "COc1ccc2c3c1O[C@H]1[C@@H](O)C=C[C@H]4[C@@H](C2)N(C)CC[C@@]341", "activity, negative = cell killing": "-10.7% [at 91.6 µM] (inactive)"}
{"compound": "CN(C)C(=O)Oc1cc(OC(=O)N(C)C)cc(C(O)CNC(C)(C)C)c1", "note": "(stereo not given)", "activity, negative = cell killing": "-14.1% [at 21.2 µM] (inactive)"}
{"compound": "C[C@H]1C(=O)O[C@@H]2CCN3CC=C(COC(=O)[C@](C)(O)[C@]1(C)O)[C@H]23", "activity, negative = cell killing": "-11.1% (inactive)"}
{"compound": "COP(=S)(OC)Oc1ccc(S(N)(=O)=O)cc1", "activity, negative = cell killing": "-15% (inactive)"}
